Among the data in PubChem BioAssay (NCATS) are Potency values, retold here.

Results filed as inconclusive are left out. Entries that show only a call come without a potency. Calls of active or inactive are those of the source. Calls follow the shape of the dose curve; as a rule, active = well fitted cell-killing curve with a large enough effect; inconclusive = small, poorly fitted or top-dose-only effect; inactive = no such curve, though single readings can be large or run the other way.
Potency is read from the fitted curve at half-maximal effect.

The nature of this test: Quantitative High-Throughput drug screen in 47 multiple myeloma cell lines against the NCATS MIPE library collection: NCIH929_DSMZ cell viability assay (AID 1918978). Also: nearly all actives have a fitted effect of over 35% in size. As to conditions: NCI-H929 myeloma viability, CellTiter-Glo ATP, 48 h; series mostly up to 45.8 µM. The source says: PI: Beverly A. Mock Ph.D.
Laboratory of Cancer Biology and Genetics,
Center for Cancer Research, National Cancer Institute,
National Institute of Health, Bethesda, Maryland
Drug resistance and disease progression are common in multiple myeloma (MM) patients, underscoring the need for new therapeutic combinations. […] We hypothesized that effective combinations would reduce MYC expression and enhance p16 activity. […] These preclinical data identify potentially useful drug combinations for evaluation in drug-resistant MM and reveal potential mechanisms of combined drug sensitivity.
Described herein is the primary MIPE qHTS used to cherrypick compounds. Validated compounds were then further tested for potential synergistic activiy.
[1] Peat TJ, Gaikwad SM, Dubois W, Gyabaah-Kessie N, Zhang S, Gorjifard S, Phyo Z, Andres M, Hughitt VK, Simpson RM, Miller MA, Girvin AT, Taylor A, Williams D, D'Antonio N, Zhang Y, Rajagopalan A, Flietner E, Wilson K, Zhang X, Shinn P, Klumpp-Thomas C, McKnight C, Itkin Z, Chen L, Kazandijian D, Zhang J, Michalowski AM, Simmons JK, Keats J, Thomas CJ, Mock BA. Drug combinations identified by high-throughput screening promote cell cycle transition and upregulate Smad pathways in myeloma. Cancer Lett. 2023 Aug 1;568:216284. doi: 10.1016/j.canlet.2023.216284. Epub 2023 Jun 24. PMID: 37356470; PMCID: PMC10408729.
SEQUENCE No. (e.g., 1, 2, 3, etc.); […] (e.g., Cells, Incubation, Reagent, etc.); VALUE and DESCRIPTION.
1; Cells; 5 uL; white, solid bottom 1536-well Greiner assay plate.
2; Compounds; 23 nL; Kalypsis pin tool (Wako USA) equipped with a 1536-well pin head to transfer to the assay plates.
3; Incubation; 48 hours; 37C incubation.
4; Reagent;5uL; CellTiter Glo (Promega).
5; Detector; 425V; Luminescence; Viewlux PerkinElmer.
NOTES (numbers refer to Sequence numbers above)
1. The cell-based screening methods employed in this study were like those previously published. Briefly, the corresponding myeloma cell lines were screened in 1,536-well plates with 500 cells, 5-uL per well for inhibition of cell viability (assessed by measuring ATP levels with CellTiterGlo).
2. NCATS MIPE 4.0 library of approved and investigational drugs were added using the Kalypsis pin tool. Wells treated with DMSO only for 100% viability and media only for 0% viability were used as controls.
3. The assay plates were covered and incubated for 48 hours in a 37C, 5% CO2 incubator with controlled humidity.
4. After 48 hours, CellTilter-GloTM luminescent substrate mix (Promega) reagent was added to the assay plate and plates we incubated for 5 min at room temperature.
5. Signal was measured as median relative luminescence units on a ViewLux (PerkinElmer) multiplate reader.
[1] Heske CM, Davis MI, Baumgart JT, Wilson K, Gormally MV, Chen L, Zhang X, Ceribelli M, Duveau DY, Guha R, Ferrer M, Arnaldez FI, Ji J, Tran HL, Zhang Y, Mendoza A, Helman LJ, Thomas CJ. Matrix Screen Identifies Synergistic Combination of PARP Inhibitors and Nicotinamide Phosphoribosyltransferase (NAMPT) Inhibitors in Ewing Sarcoma. Clin Cancer Res. 2017 Dec 1;23(23):7301-7311. doi: 10.1158/1078-0432.CCR-17-1121. Epub 2017 Sep 12. PMID: 28899971; PMCID: PMC6636827.
(In ATP-based viability assays light output follows the ATP content of the culture.)
With `Cc1cc(SCc2sc(-c3ccc(C(F)(F)F)c(F)c3)nc2C)ccc1OCC(=O)O`, the Potency is 20900 nM (active).

In the case of `CCCC(C)(COC(N)=O)COC(=O)NC(C)C` (stereo unspecified), the Potency result is “inactive”. As to `O=C1CC[C@@]2(O)[C@H]3Cc4ccc(O)c5c4[C@@]2(CCN3CC2CC2)[C@H]1O5`, the Potency result was “inactive”. For `COC1(CS(=O)c2ccccc2)CCN(CCc2c[nH]c3ccc(F)cc23)CC1` (stereo unspecified) the value was “inactive”; for `CN(C)CCN(C)CCc1ccc(Cl)c(Cl)c1`, “inactive”; for `NCC1(CC(=O)O)CCCCC1`, “inactive”.

With `CN(C)CCc1ccc(O)cc1`, the Potency entry was “inactive”. For the compound `CNC(=O)c1ccc(N2C(=S)N(c3ccc(C#N)c(C(F)(F)F)c3)C(=O)C23CCC3)cc1F`, the Potency was 1320 nM (active). Turning to `C[C@@H]1[C@@H](CC(C[C@H]2O[C@@H]3O[C@]4(C)CC[C@@H]5[C@H](C)CC[C@@H]([C@H]2C)[C@@]35OO4)C[S+](=O)([O-])c2ccc(COC(=O)N(C)C)cc2)O[C@@H]2O[C@]3(C)CC[C@H]4[C@H](C)CC[C@@H]1[C@@]24OO3` (stereo partly specified), the Potency was 83.3 nM (active).

In the case of `C[C@@H]1[C@@H](C(=O)C[C@H]2O[C@@H]3O[C@]4(C)CC[C@@H]5[C@H](C)CC[C@@H]([C@H]2C)[C@@]35OO4)O[C@@H]2O[C@]3(C)CC[C@H]4[C@H](C)CC[C@@H]1[C@@]24OO3`, the Potency was 132 nM (active). With `Cc1cccc(C)c1NC(=O)CN1CCCC1=O`, the Potency result was “inactive”. As for `C#CCN(C)[C@H](C)Cc1ccccc1`, the Potency result is “inactive”. For `CC(O)(CS(=O)(=O)c1ccc(F)cc1)C(=O)Nc1ccc(C#N)c(C(F)(F)F)c1` (stereo unspecified) the value was 187 nM (active).

Turning to `CC1=C2C[C@@H]3[C@@H](CC=C4C[C@@H](O)CC[C@@]43C)[C@@H]2CC[C@]12O[C@H]1C[C@H](C)CN[C@H]1[C@H]2C`, the Potency result was “inactive”. As to `Cn1cc(C2=C(c3cn(C4CCN(Cc5ccccn5)CC4)c4ccccc34)C(=O)NC2=O)c2ccccc21`, the Potency was 5900 nM (active). Turning to `Fc1ccc(C(OCCN2CCN(CCCc3ccccc3)CC2)c2ccc(F)cc2)cc1`, the Potency is 13200 nM (active). The value for `CC(C)CC(N(C)C)C1(c2ccc(Cl)cc2)CCC1` (stereo unspecified) was “inactive”; that for `COc1ccc(C(CN(C)C)C2(O)CCCCC2)cc1` (stereo unspecified) was “inactive”; that for `O=P1(NCCCl)OCCCN1CCCl` (stereo unspecified) was “inactive”. The value for `COC[C@@H](NC(C)=O)C(=O)NCc1ccccc1` was “inactive”. The value for `CN(C)[C@@H]1C(=O)C(C(N)=O)=C(O)[C@@]2(O)C(=O)C3=C(O)c4c(O)cccc4[C@@](C)(O)[C@H]3C[C@@H]12` was “inactive”. Turning to `Cc1sc2c(c1C)C(c1ccc(Cl)cc1)=N[C@@H](CC(=O)OC(C)(C)C)c1nnc(C)n1-2`, the Potency is 148 nM (active). The value for `COC[C@H]1OC(=O)c2coc3c2[C@@]1(C)C1=C(C3=O)C2CCC(=O)[C@@]2(C)C[C@H]1OC(C)=O` (stereo partly specified) was 469 nM (active); that for `Cn1c(CCCC(=O)O)nc2cc(N(CCCl)CCCl)ccc21` was 13200 nM (active).

Regarding `COc1ccc(C(=O)c2c(C)n(CCN3CCOCC3)c3ccccc23)cc1`, the Potency result is “inactive”. For `CN1CCN(C(=O)O[C@H]2c3nccnc3C(=O)N2c2ccc(Cl)cn2)CC1` the value was “inactive”. For `N[C@@H](Cc1ccc(N(CCCl)CCCl)cc1)C(=O)O` the value was 3320 nM (active); for `C[C@@H]1O[C@@H](O[C@H]2C[C@@H](O)[C@]3(CO)[C@H]4[C@H](O)C[C@]5(C)[C@@H](C6=CC(=O)OC6)CC[C@]5(O)[C@@H]4CC[C@]3(O)C2)[C@H](O)[C@H](O)[C@H]1O`, 59 nM (active); for `C=C(C)[C@H]1Cc2c(ccc3c2O[C@@H]2COc4cc(OC)c(OC)cc4[C@@H]2C3=O)O1`, 1870 nM (active). With `COc1ccc2c(c1OC)CN1CCc3cc4c(cc3C1C2)OCO4` (stereo unspecified), the Potency result was “inactive”.

With `CNCC(O)c1ccc(O)cc1` (stereo unspecified), the Potency result is “inactive”.
